The values below come from PubChem BioAssay AID2291 (The Scripps Research Institute Molecular Screening Center, 2010).

The campaign covered roughly 16,000 compounds. About 75 (0.5%) were called active. Rule as the data show it: active = inhibition above about 30%; inactive = the rest. The full list was thinned out, with actives kept by preference.

Sequence of Protein phosphatase methylesterase 1 (Homo sapiens) (Q9Y570 whole entry, looked up): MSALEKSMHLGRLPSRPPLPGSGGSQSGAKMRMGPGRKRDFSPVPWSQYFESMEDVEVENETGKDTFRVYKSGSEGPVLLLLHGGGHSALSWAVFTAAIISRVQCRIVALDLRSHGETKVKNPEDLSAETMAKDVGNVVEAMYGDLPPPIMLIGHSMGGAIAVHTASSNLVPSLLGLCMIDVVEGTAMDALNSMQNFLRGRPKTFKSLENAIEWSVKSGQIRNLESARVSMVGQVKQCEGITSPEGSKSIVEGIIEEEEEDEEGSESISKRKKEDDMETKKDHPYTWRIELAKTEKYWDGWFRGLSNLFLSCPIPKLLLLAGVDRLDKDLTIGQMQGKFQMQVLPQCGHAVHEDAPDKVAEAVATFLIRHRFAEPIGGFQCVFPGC

The assay addresses Protein phosphatase methylesterase 1 (Homo sapiens) (UniProt Q9Y570). As to the kind of experiment: Maybridge compound blocking human PME-1 (AID 2291). To be noted: recombinant PME-1, FP-Rh probe fluorescence polarization; at 9 µM; stronger effect = higher value.
For `NNC(=O)c1cc2ccccc2s1`, the inhibition – broadly, the drop in the measured response relative to a control, in per cent – is 7.18% (inactive). In the case of `Cc1nc(C)c(-c2ccnc(-c3ccc(Cl)cc3)n2)s1` it was 4.12% (inactive); in that of `COC(=O)c1ccccc1NC(=O)c1ccc(Oc2cc(Cl)cc(Cl)c2)o1`, -2.65% (inactive); in that of `COC(=O)c1sc(SC)c(-c2ccn[nH]2)c1C`, 2.07% (inactive). Regarding `Cc1ccc(NC(=S)C(C#N)C(=O)N2CCCC2)c(C)c1` (stereo unspecified), the inhibition was -4.1% (inactive). For `CN(NS(=O)(=O)CS(C)(=O)=O)c1ncccc1[N+](=O)[O-]`, the inhibition was 5.17% (inactive). For `Cc1cc2c(cn1)C(=O)c1ccccc1-2`, the inhibition is 4.96% (inactive). In the case of `Cc1c(NC(=O)c2cccnc2)c(=O)n(-c2ccccc2)n1C` it was 2.93% (inactive); in that of `COC(=O)c1cc(OC)c(OC)cc1NC(=O)CSc1ccc(Cl)cc1`, 5.14% (inactive). In the case of `O=[N+]([O-])c1ccc(N2CCC2)cc1` it was 0.196% (inactive).

Regarding `CCOC(=O)Cc1csc(NC(NC(=O)OCC)(C(F)(F)F)C(F)(F)F)n1`, the inhibition was 4.35% (inactive). In the case of `O=S(=O)(CCN1CCC(C(F)(F)F)CC1)c1ccccc1` it was 5.79% (inactive); in that of `O=C(Nc1ccccc1-c1ccccc1)c1cccs1`, -1.11% (inactive); in that of `CCOC(=O)c1ccc2nc(C(F)(F)F)cc(N3CCN(Cc4ccccc4)CC3)c2c1`, -1.13% (inactive).

As to `O=C(Nn1cnnc1)c1cccs1`, the inhibition is 5.13% (inactive). Turning to `N#CC(Cc1ccccc1)Sc1ccccc1` (stereo unspecified), the inhibition is 3.19% (inactive). For `O=C(O)c1onc2ccccc12`, the inhibition is -2.58% (inactive). Turning to `CSc1nccc(-c2ccc(S(=O)(=O)n3nc(C)c(Br)c3C)s2)n1`, the inhibition is -1.68% (inactive).

For the compound `CCOC(=O)C(O)(NC(=O)Nc1ccccc1)C(F)(F)F` (stereo unspecified), the inhibition was 6.03% (inactive). On to `Nc1nc(C23CC4CC(CC(C4)C2)C3)cs1`, for which the inhibition was 8.45% (inactive). Then `Cn1c(=O)c(C#N)cn(-c2ccccc2)c1=O`, with 2.81% (inactive). Then `O=C(NNc1ccccc1C(F)(F)F)NS(=O)(=O)c1ccc(Cl)cc1`, with 5.25% (inactive). Regarding `O=C(Nc1cc2ccccc2s1)N1CCN(Cc2c(F)cccc2Cl)CC1`, the inhibition was 0.279% (inactive). Then `CCOC(=O)N/N=C(\C)c1cccc(NC(C)=O)c1`, with -0.548% (inactive). As for `COc1ccc(/C=C(\NC(=O)c2ccccc2)C(=O)N/N=C/c2ccc3c(c2)OCO3)cc1`, the inhibition is -5.56% (inactive). With `CSc1ccc(C(F)(F)F)cc1NC(=S)Nc1ccccc1`, the inhibition is 0.0132% (inactive).

In the case of `Nc1ccccc1SCc1cc([N+](=O)[O-])cc2c1OCOC2`, the inhibition was 5.44% (inactive). `O=C1c2cc(S(=O)(=O)Oc3ccccc3)ccc2-c2ccc(S(=O)(=O)Oc3ccccc3)cc21`: the inhibition was 5.56% (inactive). In the case of `O=C(NCc1ccc2c(c1)OCO2)c1cccc2c1OCCCO2`, the inhibition is -4.73% (inactive).

For `N#Cc1c(-c2cccs2)oc(-n2cccc2)c1-c1cc(Br)cs1`, the inhibition was -56.1% (inactive). In the case of `O=C(c1cc(-c2cccs2)on1)N1CCCCC1` it was -4.77% (inactive); in that of `O/N=C/c1sccc1Oc1ccccc1`, 5.19% (inactive); in that of `N#C/C(=C\c1ccsc1Sc1ccc(Cl)cc1)S(=O)(=O)c1ccc(Cl)cc1`, -9.13% (inactive).

On to `COc1ccccc1NC(=O)c1ccc(C#Cc2ccccc2)o1`, for which the inhibition was -10.2% (inactive). On to `O=[N+]([O-])c1ccc(C2CC2(Br)Br)cc1` (stereo unspecified), for which the inhibition was 0.49% (inactive). In the case of `COC(=O)c1ccccc1N(C)C(=O)c1cc(OC)c(OC)c(OC)c1` it was 0.643% (inactive); in that of `Cn1c(S(=O)(=O)O)nc2ccccc21`, 3.94% (inactive); in that of `CCOC(=O)C(=CNc1cc(C(F)(F)F)ccc1NCc1ccccc1)C(=O)OCC`, 1.63% (inactive). Turning to `CC(C)(C)C(=O)OCC(N)=S`, the inhibition is -1.98% (inactive).

With `CC(C)(C)c1ccc(NC(=O)c2ccco2)c(NC(=O)C(Cl)(Cl)Cl)c1`, the inhibition was 2.58% (inactive).

Turning to `O=C(CNC(=O)c1ccccc1F)c1ccc(Br)cc1`, the inhibition was -7.48% (inactive).

Take `O=c1[nH]c2ccccc2c(=O)n1CCSc1ccc(Cl)cc1`: the inhibition was -0.818% (inactive). In the case of `O=C(O)c1cnc(NCc2ccccc2)s1` it was -5.43% (inactive). Then `OC1(C#Cc2ccccc2)CCN(Cc2ccccc2)CC1`, with 4.15% (inactive); and `O=C1C(Cl)=C(Oc2cc(Cl)c(Cl)cc2Cl)C(=O)c2ccccc21`, with 33.4% (active).

Regarding `Fc1ccc(COc2ccc(-c3nnco3)cc2)cc1`, the inhibition is 4.75% (inactive). `COc1ccc(-c2ccc(/C=N/NC(=O)CCc3ccc(O)cc3)s2)cc1`: the inhibition was -3.06% (inactive). Take `Clc1ccc(C2=NN(Cc3ccccc3)CC2)s1`: the inhibition is 2.04% (inactive). Then `Cc1cc2nsnc2cc1Cl`, with 0.257% (inactive); and `CC(=O)N1C=CC(c2c[nH]c3ccccc23)C=C1`, with -3.18% (inactive).

For the compound `Cn1c(CN2C(=O)CSc3ccc(C(F)(F)F)cc32)nnc1SCC(=O)c1ccccc1`, the inhibition is 5.25% (inactive). As for `N#Cc1c(N)nc2c3c1NC(O)(c1ccccc1)C(C#N)C3c1cc(Cl)ccc1O2` (stereo unspecified), the inhibition is -25.9% (inactive). In the case of `CCOC(=O)/C(C#N)=C/N=C(N/N=C/c1cccs1)SC` it was -1.55% (inactive); in that of `COc1c(Br)cc(C#N)cc1Br`, 7.88% (inactive); in that of `N#CC(C#N)=C/C=C(/Sc1nc2cc(Cl)ccc2s1)c1ccc(Cl)cc1`, 3.07% (inactive).

In the case of `CC(=O)Nc1cccc([N+](=O)[O-])c1`, the inhibition was 2.8% (inactive). For the compound `OCCNC(=S)Nc1ccccc1-c1ccccc1`, the inhibition was 0.487% (inactive).

Consider `Cc1c(-c2cnc(NC(=O)c3ccccc3)s2)sc2ccc(Cl)cc12`, for which the inhibition is -9.03% (inactive). As to `CCOC(=O)NN(C(=O)OCC)c1c(C)c(C)c(C)c(C)c1C`, the inhibition is -1.33% (inactive). On to `O=C(Nc1ccccc1)N1CCN(c2ncnc3sccc23)CC1`, for which the inhibition was 1.02% (inactive). In the case of `CCOC(=O)/C(=N/Nc1ccccc1)C(C)=N` it was 1.95% (inactive). As to `N#Cc1nccnc1N1CCN(c2ccccc2)CC1`, the inhibition was 1.69% (inactive). Take `COc1ccc(NC(=O)C2CC(C)=C(C)CC2C(=O)O)c(N2CCOCC2)n1` (stereo unspecified): the inhibition was 1.52% (inactive). With `CSc1nc(N)c2ccccc2n1`, the inhibition was 4.47% (inactive). In the case of `COC(=O)c1cnc(Oc2ccc(N)cc2)cc1C(F)(F)F` it was 0.526% (inactive).

As to `OC(COc1ccc(Cl)c(Cl)c1)CN1CCC(Nc2nccc(C(F)(F)F)n2)CC1` (stereo unspecified), the inhibition is -0.258% (inactive).
